Only some compounds are listed: those with a hit (about 4.8% of all), similar ones and a draw of the others.
DAX1 inh-1: DAX1 (NR0B1) inhibitors on StAR promoter, primary screen, cell-based, luminescence, SF-1 (NR5A1), full-length DAX-1; inhibition, % at 6.8 µM; HEK293T StAR-luciferase reporter, SF-1/DAX-1 repression relief; AID 652010, 2013; 1.1% of 370,000 active;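 active means inhibition above the mean over all tested compounds plus 3 SD, cut at about 3.6% in these data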;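 further: 0% = DAX-1 cells with DMSO and 100% = cells lacking DAX-1 with DMSO; higher inhibition means more luminescence from relief of DAX-1 repression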
DAX1 inh-2: DAX1 (NR0B1) inhibitors, primary screen, cell-based, HEK293, Gal4-DAX1, luciferase luminescence | HEK293 Gal4-DAX1 luciferase reporter | inhibition, % at 6.75 µM | 0.99% of 340,000 active | AID 504766, 2011;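 active means inhibition above the mean over all tested compounds plus 3 SD, cut at about 4.2% in these data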;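 further: 0% = DAX1-transfected cells with DMSO and 100% = empty-vector control cells with DMSO; inhibition shows as a rise in luminescence from relieved DAX1 repression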
Target sequence (P51843 207-470 limits assumed): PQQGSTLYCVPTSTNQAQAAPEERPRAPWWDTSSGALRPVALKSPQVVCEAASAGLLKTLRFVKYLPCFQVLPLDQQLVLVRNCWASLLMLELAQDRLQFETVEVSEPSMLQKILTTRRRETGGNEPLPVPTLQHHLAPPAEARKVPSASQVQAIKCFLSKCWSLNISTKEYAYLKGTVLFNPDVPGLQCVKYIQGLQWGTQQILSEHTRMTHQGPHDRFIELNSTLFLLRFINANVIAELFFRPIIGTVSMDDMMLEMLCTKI
hgDAF-12 ag: H. glycines DAF-12 receptor agonists, primary screen, cell-based, luminescence, HEK293, GAL4 fusion, UAS-luciferase | Nuclear hormone receptor DAF-12 (Heterodera glycines), GAL4 fusion | HEK293 GAL4-hgDAF12 UAS-luciferase reporter, agonist luminescence; normalized to butyrate control | activation, % at 6.8 µM | 1.8% of 370,000 active;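 active means activation above a cutoff set at the mean of all screened compounds plus 3 SD, cut at about 10% in these data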;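 further: 0% = DMSO wells and 100% = sodium butyrate wells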
ssDAF12 agonist: S. stercoralis DAF-12 nuclear receptor activators, primary screen, cell-based, luminescence, HEK293, GRIP1 co-expression, lit1-tk-luc; 1% of 370,000 active; activation, % at 6.8 µM; Nuclear hormone receptor DAF-12 (Strongyloides stercoralis); HEK293 ssDAF-12/GRIP1 lit1-tk-luc reporter; % of 3 µM dafachronic acid response; AID 652126, 2013;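 active means activation above the mean over all tested compounds plus 3 SD, cut at about 0.9% in these data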;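 further: 0% = DMSO-only wells and 100% = 3 µM delta7-dafachronic acid wells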
SMARCA2 activ: SMARCA2 (BRM) function activators, primary screen, cell-based, luminescence, high throughput; 1% of 370,000 active; MG213 cells, MMTV-luciferase reporter, dexamethasone, overnight; activation, % at 9.1 µM; in the data active means activation above about 7.8%;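 further: 0% = vehicle wells and 100% = reference activator wells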
hcDAF12 agonist: H. contortus DAF-12 nuclear receptor activators, primary screen, cell-based, luminescence, HEK293, lit1-tk-luc reporter; HEK293 hcDAF-12 lit1-tk-luc reporter; 0% DMSO, 100% Δ7-dafachronic acid; activation, % at 6.8 µM; 1.4% of 370,000 active;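 active means activation above the mean of all tested compounds plus 3 SD, cut at about 5.5% in these data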;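 further: 100% = response to 3 µM Δ7-dafachronic acid high control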
* marks the source's active call; other numbers are inactive results; . = not tested or not shown.

SMILES | DAX1 inh-1 | DAX1 inh-2 | hgDAF-12 ag | ssDAF12 agonist | SMARCA2 activ | hcDAF12 agonist
O=C(CC1Oc2ccccc2NC1=O)NCc1ccccc1 (centres undefined) | 0 | 1 | -3 | -1 | -2 | 0
O=C(CCc1nnc(C2(c3ccc(Cl)cc3)CCC2)o1)N1CCCC(O)C1 (centres undefined) | -1 | 0 | 1 | -1 | -2 | 2
COc1ccc(S(=O)(=O)N(CC(=O)NC2CCCC2)c2ccccc2OC)cc1 | -1 | 0 | 0 | -2 | 1 | -1
CCOC(=O)CNC(=O)c1c2c(nc3ccccc13)CCCC2 | 1 | 0 | -2 | 1.0* | 0 | 1
Cc1ccc(C)c(N(C)C(=O)COc2cc(=O)n(C)c3ccccc23)c1 | 1 | 4.8* | -3 | -1 | 4 | -2
COc1cc2ccccc2cc1C(=O)Nc1cccnc1 | 1 | 1 | 9 | 1 | 2 | 3
O=C(Nc1ccc(N2CCOCC2)c(Cl)c1)c1ccc(-n2cnnc2)cc1 | 1 | 0 | 0 | -1 | -1 | 2
O=[N+]([O-])CC(c1ccccc1)c1c[nH]c2ccccc12 (centres undefined) | 0 | . | 0 | 1.1* | -2 | 3
Cn1cc(C(=O)N/N=C/C2=C(N3CCOCC3)C(=C/c3ccc([N+](=O)[O-])cc3)/CC2)ccc1=O | 0 | -1 | 12* | -1 | -2 | 0
CN(C)c1ccc(N=Cc2nc(-c3ccccc3)oc2OC(=O)c2cccc(Cl)c2)cc1 | 3 | 2 | 12* | -1 | 2 | 1
C=CCOc1ccc(/C=C(\C#N)C(=O)Nc2ccccn2)cc1OC | 0 | 4.7* | -1 | -1 | 3 | -1
COc1ccccc1C(=O)NC(=O)COC(=O)/C(=C/c1ccccc1)NC(C)=O | 1 | 0 | 3 | -1 | -2 | 0
COc1ccccc1C(=O)NCc1nnc(SCC(=O)Nc2nccs2)n1C | 0 | 8.3* | -1 | -1 | 2 | 3
CCNS(=O)(=O)c1ccc2c(c1)NCC2 | 0 | 0 | -3 | 1.7* | -1 | -2
O=C(Nc1cccc(Cl)c1)C1CCCCC1 | 0 | 1 | 1 | -1 | 2 | -1
Cc1ccc(S(=O)(=O)Nc2ccccc2F)cc1C(=O)OC(C)C(=O)N1CCOCC1 (centres undefined) | -2 | 1 | -1 | -1 | -2 | 0
O=C(Nc1nnc(CC(c2ccccc2)c2ccccc2)s1)c1ccco1 | -1 | 4.5* | -2 | -1 | 2 | -1
CCOC(=O)c1ccc(N=Cc2c(O)c3ccccc3oc2=O)cc1 | 0 | -1 | -2 | 0 | -1 | 1
CN1CCN(CC(=O)NN(Cc2ccccc2)c2ccccc2)CC1 | 0 | 4.5* | -3 | -1 | -2 | 0
CC(C)c1cc(C(C)C)c(S(=O)(=O)N2CCNCC2)c(C(C)C)c1 | 0 | 1 | 1 | -2 | -1 | 0
c1ccc(-c2nn[nH]n2)cc1 | 0 | 1 | -2 | -1 | 2 | 1
COc1ccc(C(=O)/C=C/c2ccc(OCc3ccccc3)cc2)cc1CSCC(=O)O | -3 | 0 | 1 | -1 | -1 | -1
CCc1ccc(OCC(=O)N/N=C2\CC(=O)c3ccccc32)cc1 | . | 0 | . | . | . | .
CC(=O)Nc1cc2c3ccccc3ccc2c2ccccc12 | -1 | 1 | 3 | -1 | -2 | 0
CC#CCc1cc2ccccc2c(=O)o1 | 1 | 4.6* | 3 | -1 | 0 | 0
COc1ccc(NS(=O)(=O)c2cccc(C(=O)NCC(c3ccc(OC)cc3)N3CCCC3)c2)cc1 (centres undefined) | 4.2* | 1 | 4 | -1 | -2 | 0
COc1ccc(-c2[nH]nc3c2C(c2ccsc2)C(C#N)=C(N)O3)cc1 (centres undefined) | -1 | 2 | 0 | -1 | 1 | 3
COc1c(Cl)cc(-c2noc(C)c2C(=O)NCc2ccc3c(c2)OCO3)cc1Cl | -1 | 4.3* | 1 | -1 | 1 | -1

Bioassay records deposited in PubChem by The Scripps Research Institute Molecular Screening Center.
